Screens deposited in PubChem by several laboratories.
HTR5A ag: HTR5A agonism, opioid heterodimer counter-screen | P47898 | HTR5A agonist assay, luminescence, cell-based | activation, % at 9.3 µM | 340,000 tested, 0.61% active; in the data active = activation mostly above about 9.5%, no sharp cut-off; inactive = mostly below about 7.6%
PvdQ acylase: P. aeruginosa PvdQ acylase inhibition. 340,000 tested, 0.063% active. purified PvdQ acylase, fluorescence plate reader. inhibition, % at 10 µM; in the data active = inhibition above about 30%, passing the limit was not always enough
HTR5A inv ag: inverse agonist of human HTR5A in OPRM1-OPRD1 counter-screen; HTR5A cell line, luminescence, inverse agonism; 340,000 tested, 0.083% active; inhibition, % at 9.3 µM; P47898; in the data active = inhibition mostly above about 23%, no sharp cut-off; inactive = mostly below about 18%
Yeast superoxide: caloric restriction mimetics inhibiting age-related superoxide in yeast; S. cerevisiae aged cells, superoxide DHE fluorescence; hits give low values; superoxide response (% of plate mean), % at 10 µM; 330,000 tested, 0.18% active;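 active = superoxide response under a set limit, about three screen SD below normal, cut at about 65% in these data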;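 also: yeast aged for seven days with compound at 30 °C before DHE staining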
OPRM1-OPRD1 inv: inverse agonists of human mu-delta opioid receptor heterodimerization; 340,000 tested, 0.21% active; AID 504357; inhibition, % at 9.3 µM; P35372+P41143; cell-based MOR-DOR heterodimer luminescence, inverse agonism; in the data active = inhibition above about 22%, passing the limit was not always enough
OPRM1-OPRD1 ag: OPRM1-OPRD1 heterodimerization agonism; cells, luminescence; activation, % at 9.3 µM; 340,000 tested, 0.3% active; AID 504326
OPRM1-D1 ag cf: confirmation of human OPRM1-OPRD1 heterodimerization agonists; shares compounds with OPRM1-OPRD1 ag; cells, MOR-DOR heterodimerization, luminescence complementation; activation, % at 9.3 µM; 830 tested, 45% active; AID 504904
HTR5A ag counter: counter-screen for OPRM1-OPRD1 agonists: human HTR5A agonism. shares compounds with OPRM1-OPRD1 ag. HTR5A agonist counterscreen, cell luminescence. activation, % at 9.3 µM. 830 tested, 8% active. AID 504905; in the data active = activation above about 17%
A number is an active result; - = inactive; . = no result given. Only some compounds are listed: those with a hit (about 1.3% of all), similar ones and a draw of the others. Rule as the data show it, unless noted: active = activation above about 18%; inactive = the rest.

SMILES	HTR5A ag	PvdQ acylase	HTR5A inv ag	Yeast superoxide	OPRM1-OPRD1 inv	OPRM1-OPRD1 ag	OPRM1-D1 ag cf	HTR5A ag counter
CCOC(=O)C1(CCCc2ccccc2)CCN(Cc2cn(CC)nc2C)CC1	-	-	-	-	-	315	20	-
CN1C2C=C(N(CCc3ccccc3)C(=O)c3ccc(Cl)cc3)CC1CC2 (stereo unspecified)	-	-	-	-	-	73.4	88.9	-
Cc1ccc(C(=O)NC(C)c2nnc(SCC(=O)NC3CCCC3)n2C)cc1 (stereo unspecified)	-	-	-	-	-	-	.	.
CCOC(=O)C1(Cc2cccc(F)c2)CCN(Cc2cnc(C)s2)CC1	-	-	-	-	-	22	24	-
Cc1cc(=O)oc2cc(NC(=O)c3ccccc3OC(F)F)ccc12	-	-	-	-	-	-	.	.
Cc1ccc(NC(=O)CCN2CCOCC2)cc1C	-	-	-	-	-	-	.	.
Cc1cc(-c2ccccc2)nc(N/N=C/c2ccc(O)cc2)n1	-	-	-	.	-	-	.	.
Cc1cc(Br)ccc1NC(=O)CSc1nnc(CN2CCOCC2)n1C	-	-	-	-	-	-	.	.
Cc1cccc(N(C)Cc2nnc(-c3cccc(Br)c3)o2)c1	-	-	-	-	-	-	.	.
Cc1ccc(/C=N/NC(=O)c2cccc(S(=O)(=O)Nc3cccc(Cl)c3)c2)o1	-	-	-	-	-	19	22	-
COc1cc2oc(=O)ccc2cc1[C@H](O)[C@@H](O)C(C)(C)O	-	-	-	-	-	-	.	.
Cc1ccc(-c2nc(C)sc2CC(=O)OCC(=O)Nc2ccc(F)c(Cl)c2)cc1	-	-	-	-	-	-	.	.
CCN(c1ccccc1)S(=O)(=O)c1cc(C(=O)NCC(c2ccc(OC)cc2)N(C)C)ccc1C (stereo unspecified)	-	-	-	.	-	20	-	-
CC(=O)OCCCNc1cc(Sc2nc3ccccc3s2)c2nonc2c1[N+](=O)[O-]	-	-	-	-	-	-	.	.
COc1ccc2c(c1)c(N=NC(N)=S)c(O)n2CC(=O)c1ccccc1	-	-	-	-	-	19.0	-	-
Fc1ccccc1CNc1nc(-c2cccnc2)nc2ccccc12	-	-	-	-	-	-	.	.
COc1cc2c3nnc(-c4ccc(F)cc4)c-3cn(Cc3ccccc3F)c2cc1OC	-	-	-	.	-	19.5	27.6	-
COc1ccccc1CN(Cc1nc2ccccc2c(=O)[nH]1)S(=O)(=O)c1ccc2ccccc2c1	-	-	-	-	-	20.1	-	-
O=C(Nc1ccc2c(c1)CCC2)c1cnn2c1NC(c1ccco1)CC2C(F)(F)F (stereo unspecified)	-	-	-	-	-	23.4	-	-
CCC(=O)N1CCN(c2ccccc2NC(=O)COc2ccc(C(C)C)cc2)CC1	-	-	-	-	-	-	.	.
Cc1ccc(NC(=O)CNCC(c2ccccc2)N(C)C)cc1F (stereo unspecified)	-	-	-	-	-	40	-	-
CC(C)CC(NC(=O)C1CCC(C)CC1)C(=O)NCCN1CCOCC1 (stereo unspecified)	-	-	-	-	-	-	.	.
Cc1cccc(N2CC(C(=O)Nc3nnc(SCC(=O)N4CCOCC4)s3)CC2=O)c1 (stereo unspecified)	-	-	-	-	-	-	.	.
CCN(CC)CCNC(=O)c1ccc(NC(C)=O)cc1	-	-	-	-	-	-	.	.
CCC(=O)c1ccc(N2CCN(S(=O)(=O)c3ccccc3)CC2)c(F)c1	-	-	-	-	-	20.7	-	-
SMILES	HTR5A ag	PvdQ acylase	HTR5A inv ag	Yeast superoxide	OPRM1-OPRD1 inv	OPRM1-OPRD1 ag	OPRM1-D1 ag cf	HTR5A ag counter
Fc1ccc(/C=C\c2nccc3c2[nH]c2ccccc23)cc1	-	-	-	-	-	19.1	33.0	37.0
O=C(Nc1ncc(Cc2ccc(SC(F)F)cc2)s1)c1ccc(OC(F)F)cc1	-	-	-	-	-	19.3	-	-
COc1ccc(NC(=O)c2cc(-c3ccco3)nc3ccccc23)cc1	-	-	-	-	-	50.0	22.0	20.0
O=C(Nc1ccccn1)c1cc2cc([N+](=O)[O-])ccc2s1	-	-	-	-	-	60.5	30.7	-
O=C(Nc1ccncc1)c1cc(-c2cccc(Br)c2)nc2ccccc12	25.6	-	-	-	-	51.6	-	-
COc1cccc(-c2nn(-c3ccccc3)cc2CN(C)C(C)c2ccncn2)c1 (stereo unspecified)	-	-	-	-	-	24.7	-	-
CCOC(=O)C1(Cc2ccccc2)CCN(Cc2cn[nH]c2-c2ccccc2)CC1	-	-	-	-	-	36	-	23
CCOc1ccc(Cn2nnc(C(=O)Nc3cc(OC)cc(OC)c3)c2N)cc1	-	-	-	-	-	-	.	.
CCCn1c(C(C)Nc2nc(C)cs2)nc2cc(Cl)c(Cl)cc21 (stereo unspecified)	-	-	-	-	-	-	.	.
COc1cc(C)nc(NC(=O)NC(=O)c2ccc(C(F)(F)F)cc2)n1	-	-	-	-	-	-	.	.
Cc1oc2c(c1C(=O)c1ccccc1)C(=O)C(=O)c1ccccc1-2	-	-	-	-	-	18.1	20.9	-
Cc1cc(/C=C2/C(=O)NN(c3ccccc3)C2=O)c(C)n1-c1ccc(O)cc1	-	-	-	-	-	61	50	-
O=C(Nc1ccc(NC(=O)c2cccs2)cc1)c1ccc(Br)o1	-	-	-	-	-	-	.	.
Nc1ccc(C(=O)C(=O)c2ccc(N)cc2)cc1	-	-	-	-	-	-	.	.
CN(C)C(CNC(=O)c1oc2ccccc2c1CSc1ncn[nH]1)c1ccco1 (stereo unspecified)	-	-	-	-	-	21.2	30.3	-
CCOC(=O)c1sc2nc(SCC(=O)NCc3ccco3)n(Cc3ccccc3)c(=O)c2c1C	-	-	-	-	-	150.3	-	-
Cc1ccccc1-n1nc2c(c1NC(=O)C1CCCC1)CS(=O)(=O)C2	-	-	-	-	-	-	.	.
COc1ccc(-n2c(C)cc(/C=C3\C(=O)NN(c4ccccc4)C3=O)c2C)cc1	-	-	-	-	-	-	.	.
CC(C)(C)c1ccc(C(=O)C2CCCN(C(=O)CN3CCCC3=O)C2)cc1 (stereo unspecified)	-	-	-	-	-	-	.	.
CC(=O)Nc1ccc(/C(C)=N/NS(=O)(=O)c2ccc(C)cc2)cc1	-	-	-	-	-	-	.	.
CCn1c(C)nc2cc(C(=O)N/N=C(\C)c3ccc(N4CCOCC4)cc3)ccc21	-	-	-	-	-	-	.	.
